Screening results: PubChem BioAssay, National Center for Advancing Translational Sciences (NCATS)
Tau ThT inhib: inhibitors of human tau fibril formation, thioflavin T binding; recombinant tau K18 P301L, heparin-induced fibrillization, ThT fluorescence; Potency, µM (series often up to 57.4 µM), for the others: at the highest dose activity, negative = inhibition, hits mostly inhibitors; hit rate 2.1% among 270,000; AID 1460; further: potency means the concentration at half of the fitted maximal effect; nearly all actives have a fitted effect of over 55% in size
Target sequence (P10636 561-689 P618L limits assumed): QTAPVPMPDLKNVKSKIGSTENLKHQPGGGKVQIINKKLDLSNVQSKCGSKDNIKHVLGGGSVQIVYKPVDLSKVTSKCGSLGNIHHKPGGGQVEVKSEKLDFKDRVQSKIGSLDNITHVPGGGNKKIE
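Tau K18 P301L fragment (15 uM unlabeled plus 0.24 uM Alexa 594-labeled) in 100 mM sodium acetate pH 7 with compound, fibrillization induced by 20 uM heparin for 6 hr at 37 C. Thioflavin T (30 uM) added, fluorescence read after 1 hr (ex 450, em 510 nm).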
Coupling enz: counter-screen for Giardia aldolase inhibitors: coupling enzyme system; coupling enzyme system counterscreen, AmpLite Red fluorescence; hit rate 0.67% among 290,000; activity change, negative = inhibition, % at 58.2 µM, hits read low; in the data active means activity change below about -30%
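Counterscreen lacking aldolase: glyceraldehyde-3-phosphate coupling-enzyme reagent preincubated 10 min at RT with compound (at 57.5 uM final), then substrate/coupling system with AmpLite Red added; fluorescence read at 525/598 nm after 20 min RT.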
KDM4E inh: inhibitors of human JMJD2E histone demethylase. hit rate 1.6% among 230,000. AID 2147. B2RXH2. JMJD2E catalytic domain, FDH-coupled NADH fluorescence (FDH is formaldehyde dehydrogenase). Potency, µM (doses to about 57.1 µM), for inactives: top-dose activity change, negative = inhibition, actives largely listed as inhibitors; active means well fitted inhibition curve with a large enough effect, not every such curve was filed as active; inconclusive means small, poorly fitted or top-dose-only effect, or another doubt; inactive means no such curve, though single readings can be large or run the other way;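 further: potency means the concentration at half of the fitted maximal effect; 0% = wells with enzyme and -100% = buffer wells without enzyme; nearly all actives have a fitted effect of over 50% in size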
Target sequence (B2RXH2 1-337 limits assumed): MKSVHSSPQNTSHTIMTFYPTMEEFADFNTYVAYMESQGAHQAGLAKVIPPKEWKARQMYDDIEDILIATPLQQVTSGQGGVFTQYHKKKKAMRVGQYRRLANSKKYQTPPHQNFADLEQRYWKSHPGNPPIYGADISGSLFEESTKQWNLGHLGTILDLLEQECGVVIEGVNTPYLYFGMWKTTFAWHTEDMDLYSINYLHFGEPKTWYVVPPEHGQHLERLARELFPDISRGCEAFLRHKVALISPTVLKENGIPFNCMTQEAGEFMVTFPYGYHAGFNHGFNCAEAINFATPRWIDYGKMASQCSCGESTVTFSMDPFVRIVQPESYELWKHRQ
Tau FP inhib: inhibitors of human tau fibril formation; P10636; K18 P301L tau heparin fibrillization, Alexa594 FP, 6 h; Potency, µM (series often up to 57.7 µM), inactives show at the highest dose activity, negative = inhibition, hits mostly inhibitors; hit rate 0.39% among 280,000; AID 1468; further: potency means the concentration at half of the fitted maximal effect; nearly all actives have a fitted effect of over 55% in size
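Recombinant K18 P301L […], labeled with Alexa 594 at 0.24 uM over 15 uM unlabeled; heparin inducer 20 uM final; 37 C, 6 hr; FP endpoint.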
Tau fluor counter: counter-screen for tau fibril formation inhibitors; tau K18 P301L Alexa594 fluorescence, heparin fibrillization; Potency, µM (titrated, usually from 57.7 µM), for inactives: at the top dose activity change, negative = decrease; hit rate 0.93% among 280,000; further: potency means the concentration at half of the fitted maximal effect; nearly all actives have a fitted effect of over 55% in size
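Human tau K18 P301L (15 uM unlabeled, 0.24 uM Alexa 594-labeled) in 100 mM sodium acetate pH 7 with 20 uM heparin, 6 hr at 37 C. ThT 30 uM added, 1 hr ambient; Alexa 594 FP and total fluorescence read at 555/632 nm.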
* = called active by the depositor; u = inconclusive; x = not tested or not shown; [ ] = another dose, or the depositor's remark. The list is not random: actives were taken first. Their share in the collection is about 3%. Unless noted, the call rests on the fitted dose curve; in most records, active means well fitted curve in the direction sought with a large enough effect; inconclusive means small, poorly fitted or top-dose-only effect, or another doubt; inactive means no such curve, though single readings can be large; an effect the other way counts as inactive or inconclusive. Unless noted, on the % scale 0 is the no-effect control and ±100 the full control effect.

SMILES	Tau ThT inhib	Coupling enz	KDM4E inh	Tau FP inhib	Tau fluor counter
CCC(NC(C)C)C(O)c1ccc(O)c(O)c1 (configuration not stated)	u	-53.1*	12.6µM*	-11.1%	u
CCN(CC)c1ccc(N=Cc2ccccc2[N+](=O)[O-])cc1	14.1µM*	-19.3	5.01µM*	u	u
O=c1nc(N/N=C/c2ccccn2)cn[nH]1	-9.1%	-22.3	10µM*	2.5%	-4.0%
Cc1ccc2nc(/C(C#N)=C\c3cc(O)ccc3[N+](=O)[O-])[nH]c2c1	15.8µM*	3.1	-2.0%	13.9%	-26.8%
N#CC1=C2SCN(C3CCCCC3)CN2C(=O)CC1c1c(F)cccc1Cl (configuration not stated)	31.6µM*	x	x	u	-18.8%
CCOC(=O)c1cc(-c2ccc(F)cc2)n(CCC(=O)Nc2nc3ccc(OC)cc3s2)c1C	-17.1%	x	x	u	-26.7%
C/C(N)=C(/C#N)C(=O)COC(=O)c1cc(-c2cccc3ccccc23)nc2ccccc12	-3.2%	2.0	u	11.2µM*	u
COc1ccc(Br)c2c1-c1nc(NC(=O)c3cccc(C)c3)sc1C2	u	x	x	0.9%	-22.8%
COc1cccc(Nc2sc(C(=O)c3ccc(Cl)cc3)c(N)c2C(=O)NCc2ccc(C)cc2)c1	u	x	x	7.4%	u
O=C(c1ccc(-c2ccccc2)cc1)N1CCN(c2ncccn2)CC1	-16.8%	-74.6*	-0.4%	-0.6%	-6.4%
C#C[C@]1(O)CC[C@H]2[C@H]3CCc4cc(O)ccc4[C@@H]3CC[C@@]21C	x	0.2	x	x	x
Cc1nc(N)sc1-c1csc(Nc2ccccn2)n1	12.6µM*	-23.7	u	u	14.1µM*[quencher]
CCc1ccc(NS(=O)(=O)c2ccc3[nH]c4c(c3c2)CCCCCC4)cc1	18.1%	x	x	u	u
O=C(O)CCC/C=C\C[C@@H]1C(/C=C/[C@@H](O)COc2cccc(C(F)(F)F)c2)[C@@H](O)C[C@@H]1O (some centres not stated)	-2.5%	x	x	-6.9%	-4.4%
Cc1cc(C)cc(NS(=O)(=O)c2ccc3[nH]cc(C(=O)NCc4ccco4)c(=O)c3c2)c1	-0.1%	-4.0	-9.1%	u	u
O=C(NCCNC(=O)c1cc(OCC(F)(F)F)ccc1OCC(F)(F)F)Nc1ccc(Cl)cc1	16.8%	1.3	13.0%	u	-26.4%
O=C(/C=C\Nc1ccc2c(c1)OCO2)c1cccs1	2µM*	-4.9	-1.9%	-5.8%	u
CCCc1nnc(NC(=O)c2nc(S(=O)(=O)Cc3ccc(C)cc3)ncc2Cl)s1	u	x	x	u	-20.2%
COc1c(O)cc(O)cc1O	-11.7%	1.1	-18.3%	-10.0%	-19.2%
Cc1ccccc1CN1C(=O)c2ccccc2Sc2ccc(C(=O)N3CCOCC3)cc21	-7.1%	x	x	-1.3%	-8.8%
Nc1ccc2cn[nH]c2c1	u	-32.2*	u	u	-11.2%
N#C/C(=C\c1coc2ccc(O)cc2c1=O)C(=O)Nc1nc2ccccc2s1	17.8µM*	5.5	u	u	28.2µM*[quencher]
COc1ccc(-n2c(C)cc(/C=C/c3nc(O)c([N+](=O)[O-])c(=O)[nH]3)c2C)cc1	15.8µM*	0.5	3.4%	1.7%	-6.9%
Cc1ccc(Cl)cc1-c1ccc(C=Nc2ccc(N3CCOCC3)cc2)o1	u	-13.0	3.1%	8.8%	14.4%
NC(N)=NCCC[C@@H](N)C(=O)NCC(=O)N[C@@H](CC(=O)O)C(=O)N[C@@H](Cc1c[nH]c2ccccc12)C(=O)O	x	-0.7	x	x	x
COC(=O)C1=C(C)OC(N)=C(C#N)C1c1cccnc1 (configuration not stated)	u	-2.7	-12.2%	-3.7%	-7.3%
Cc1cccc(NC(=O)C2CCCN(c3nc4ccccc4s3)C2)c1C (configuration not stated)	0.9%	x	x	-0.5%	-3.4%
CCn1c(=O)sc2cc(NS(=O)(=O)c3ccc(F)c(C)c3)ccc21	-5.0%	x	x	-10.1%	u
CCOC(=O)c1c(C)[nH]c(C2=NNC(=Nc3ccc(OCC)cc3)SC2)c1C	14.1µM*	-10.0	-22.2%	u	u
Cc1ccc(S(=O)(=O)c2nnn3c2nc(N2CCC(C)CC2)c2cc(Cl)ccc23)cc1C	u	x	x	-13.6%	-29.1%
